Screening results from PubChem BioAssay.
AMA1-RON2 inh – qHTS for Inhibitors of AMA1-RON; Towards Development of Antimalarial Drug Lead: Primary Screen; Potency, µM (series often up to 58.2 µM), actives largely listed as inhibitors; AlphaScreen AMA1-biotinylated RON2 peptide binding; Plasmodium falciparum AMA1 (3D7) - RON2 peptide interaction; 0.2% of 360,000 active; note: nearly all actives have a fitted effect of over 45% in size
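AMA1 (3D7) with his tag at 25 nM final met compounds first, then biotinylated RON2 peptide at 25 nM; detection used donor plus acceptor beads, 10 µg/mL apiece, read by AlphaScreen after 30 min at room temperature.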
Pf growth 48h – Primary qHTS for delayed death inhibitors of the malarial parasite plastid, 48 hour incubation. P. falciparum luciferase growth in erythrocytes, 48 h. Potency, µM (top dose mostly 28.7 µM), hits mostly inhibitors. 5.9% of 310,000 active
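Luciferase-expressing P. falciparum in infected erythrocytes (2% hematocrit, 0.1% parasitemia final) in RPMI 1640/0.5% Albumax were exposed to compound for 48 hours at 37 C, 5% CO2; growth read as luminescence.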
Pf growth 96h – Primary qHTS for delayed death inhibitors of the malarial parasite plastid, 96 hour incubation; P. falciparum luciferase reporter growth, 96 h; Potency, µM (titrated, usually from 28.7 µM), actives largely listed as inhibitors; 6.9% of 320,000 active; AID 504834, 2011
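Erythrocytes infected with luciferase-expressing P. falciparum were dispensed at 2% hematocrit and 0.05% parasitemia (final), then incubated with compounds 96 hours at 37 C in 5% CO2. Luminescence after detection reagent addition reported growth.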
HCV inhibitor – qHTS Assay for Inhibitors of Hepatitis C Virus (HCV); AID 651820, 2012; 3.4% of 340,000 active; Potency, µM (highest dose often 41.8 µM), actives largely listed as inhibitors; Huh7.5.1 HCVcc-Cre infection, luciferase reporter, 44 h
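HCVcc-Cre virus at an moi near 0.5 was added right after compound to cells cultured 4 h from seeding (1,000 cells/well). Luciferase activity was determined 44 h later, 15 min after substrate addition at RT.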
A number is an active result; i = inactive; ? = inconclusive; nt = not tested or not shown; [ ] = remark or other dose. Hits are enriched below; roughly 11% of the tested compounds scored in any of these assays. Calls come from the whole dose curve; as a rule, active = well fitted curve in the direction sought with a large enough effect; inconclusive = small, poorly fitted or top-dose-only effect, or another doubt; inactive = no such curve, though single readings can be large; an effect the other way counts as inactive or inconclusive.

SMILES	AMA1-RON2 inh	Pf growth 48h	Pf growth 96h	HCV inhibitor
CCOc1ccc(S(=O)(=O)N2CCN(C(=O)c3cc(-c4ccccc4)nn3-c3ccccc3)CC2)cc1	i	?	?	?
CNc1nc(Oc2cccc(F)c2)c2sccc2n1	i	nt	nt	nt
CN(CC(=O)Nc1ccc(Cl)c(Cl)c1)C(=O)C12CC3CC(CC(C3)C1)C2	i	?	7.4µM	?
CCOC(=O)N/N=C\c1ccc(-c2cc(Cl)ccc2Cl)o1	?	5.2µM	i	i
Nc1nnnn1/N=C/c1ccc(O)cc1	i	nt	2.1µM	i
COC(=O)c1cc2ccsc2n1Cc1ccccc1F	i	i	11.7µM	i
Cc1ccc(NC(=O)COc2cccc3c2OC(C)(C)C3)c(O)c1	i	10µM	?	?
CCn1ncc(Br)c1C(=O)Nc1c(C)nn(Cc2c(F)c(F)c(F)c(F)c2F)c1C	i	i	?	?
Cc1nn(C)c(C)c1NC(=O)CC12CC3CC(CC(C3)C1)C2	i	i	i	i
CC(=O)Oc1ccccc1N(C(C)=O)S(=O)(=O)c1ccc2ccccc2c1	i	i	2.3µM	i
COC(=O)c1ccc(NC(=O)CSc2nnc(COc3ccc4c(c3)CCCC4)o2)cc1	i	i	1.85µM	i
COC(=O)c1ccccc1S(=O)(=O)N(Cc1cc2cc3c(cc2[nH]c1=O)OCO3)C1CCCCC1	nt	8.3µM	i	i
Cc1nc(C)c(-c2csc(NCc3ccco3)n2)s1	i	i	i	?
CC1Cc2cc(/C(O)=C3/C(=O)C(=O)N(CCCn4ccnc4)C3c3ccco3)ccc2O1 (stereo not given)	i	i	0.208µM	i
Cc1noc2ncnc(Oc3cc(Cl)ccc3Cl)c12	i	?	13µM	13µM
CC(=O)OC[C@H]1O[C@@H](O/N=C(\C)CCN2CCCCc3nc(C)c(C)cc32)[C@H](OC(C)=O)[C@@H](OC(C)=O)[C@@H]1OC(C)=O	nt	i	i	i[8.37 µM]
CC(O)CCc1ccc(O)cc1 (stereo not given)	i	i	i	i
Nc1ccc2nc(-c3ccc(Cl)cc3)[nH]c2c1	i	nt	?	i
CN(C)S(=O)(=O)N1CCCC(C(=O)c2ccc(C(F)(F)F)cc2)C1 (stereo not given)	i	i	0.83µM	i
Cc1ccc(N=C2NC(=O)/C(=C\c3ccc(C)s3)S2)cc1	i	?	1.65µM	i
OCC[C@@H]1NCc2cc(CO)cc(-c3ccccc3)c21	i	nt	nt	?
CCCC(=O)Nc1cc(C)c2c(=O)oc3ccccc3c2n1	i	i	i	i
CCCCn1c(N)c(N(CC(C)C)C(=O)CCCSc2nncs2)c(=O)[nH]c1=O	i	i	i	i
CCOC(=O)c1c(NC(=O)C2COc3ccccc3O2)sc2c1CCN(Cc1ccccc1)C2 (stereo not given)	i	4.7µM	2.3µM	?
O=C(NC1CC1)c1[nH]c(C(F)(F)F)nc1-c1ccccc1	i	nt	nt	nt
SMILES	AMA1-RON2 inh	Pf growth 48h	Pf growth 96h	HCV inhibitor
COCCNC(=O)CN(C(=O)Cn1nnc2ccccc21)c1ccc(C)c(F)c1	i	i	i	i
COc1cc(/C=N/NC(=O)C2c3ccccc3Oc3ccccc32)ccc1O	i	?	13µM	i
Cc1cc(C(F)(F)F)nn1CC(=O)NCc1ccccc1	i	nt	7.4µM	i
CCc1nc2c(OCc3cc(Cl)cc(Cl)c3)cccn2c1N(C)C(=O)c1ccccc1F	i	nt	nt	nt
CC(C)(C)c1ccc(C(=O)N2CCC(=O)N(C(COCc3ccccc3)Cc3ccccc3)CC2)cc1 (stereo not given)	i	9.28µM	11.7µM	?
COc1ccc(N2CCN(CCCNC(=O)CN3CCN(Cc4ccccc4C)C3=O)CC2)cc1	?	?	i	11µM
O=C(c1cccs1)N1CCc2c([nH]c3ccccc23)C1c1ccc(Cl)cc1 (stereo not given)	i	10µM	10µM	?
C=C1C(=O)O[C@@H]2C[C@@H](C)[C@@H]3C=CC(=O)[C@@]3(C)[C@@H](OC(=O)CC(=O)O[C@H]3[C@@H]4C(=C)C(=O)O[C@@H]4C[C@@H](C)[C@@H]4C=CC(=O)[C@]43C)[C@H]12	i	1µM	1.3µM	1.1µM
N#CCCN(C(=O)COC(=O)c1ccc(Cl)nc1)c1ccc2c(c1)OCCO2	i	nt	nt	nt
COc1cnc(-c2ccccn2)nc1Sc1ccccc1Cl	i	?	?	?
O=C(c1ccc(S(=O)(=O)Cc2ccccc2Cl)c([N+](=O)[O-])c1)N1CCN(c2ccccn2)CC1	i	?	13µM	?
CCNNC(=O)C(O)(Cc1ccccc1)Cc1ccccc1	i	i	i	i
COc1cccc(Nc2nc(-c3sc(NC(=O)c4ccccc4)nc3C)cs2)c1	i	5.2µM	4.1µM	i
O=C(c1ccccc1)N(C1=NCCCCS1)c1ccccc1	i	i	?	i
CCCOC(=O)c1ccccc1O	nt	i	i	nt
CCOC(=O)C1=C(C)NC2=C(C(=O)CCC2)C1c1coc2ccccc2c1=O (stereo not given)	i	nt	12µM	i
Cc1cccc(NS(=O)(=O)c2ccc3oc(=O)ccc3c2)c1C	i	i	i	i
CC(=O)Oc1ccc2ccc3ccc(C(C)=O)cc3c2c1	i	nt	nt	13µM
Cc1nn(C(C)C(=O)NCCCc2ccccc2)c(=O)c2nn(-c3ccccc3)c(C)c12 (stereo not given)	i	i	?	?
COc1cc(CNCCO)cc(Br)c1OCc1cccs1	i	i	i	i
C=CCn1c(Sc2ncc([N+](=O)[O-])s2)n[nH]c1=O	i	?	10.4µM	6.31µM
Cc1cc2nc(-c3cccc(Cl)c3)c(Cc3ccsc3)n2c(C)c1Br	i	nt	nt	nt
CCOc1ccccc1C(=O)N(Cc1cccs1)C1CCS(=O)(=O)C1 (stereo not given)	i	i	i	?
O=C(c1ccc2c(=O)n(Cc3ccc4c(c3)OCO4)c(=S)[nH]c2c1)N1CCCCC1	i	i	?	i
Cc1ccc(S(=O)(=O)N2CCN(CC(=O)NC3CCCc4ccccc43)CC2)c(C)c1 (stereo not given)	i	i	nt	?
C/C(N)=C(/C#N)C(=O)COC(=O)c1cc(C)n(-c2ccc(F)cc2)c1C	i	8.3µM	3.3µM	?
CCn1cc(C(=O)NCc2cccnc2)c(=O)c2cc(F)c(N3CCN(C(=O)c4ccco4)CC3)cc21	i	?	nt	?
Cn1c(SCC(=O)NCCc2ccccc2)nnc1C1CCCCC1	i	i	i	i
CN(C)C(=S)NC(=S)Nc1ccc2ccccc2c1	i	nt	nt	?
